Measurements published in PubChem BioAssay (NCI).
The panel holds about 79,000 compounds, 15% with a hit somewhere; the sample as a whole holds those more often. Activity calls are given as the source filed them. Cut-off read from the data, not from the text of the source: active = growth inhibition above about 70%; inactive = the rest.

How the values were obtained:
[1] = NCI Yeast Anticancer Drug Screen. Data for the wt1 strain (AID 149);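 note: 0% = growth of vehicle-treated wt1 cultures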; conditions: S. cerevisiae wt1 strain (SPY 50644) growth inhibition, hits give high values
How it was run: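 Readout: yeast growth inhibition, normalised to vehicle controls, in the wt1 strain exposed to test compounds.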

[2] = NCI Yeast Anticancer Drug Screen. Data for the mgt1 strain (AID 153); conditions: S. cerevisiae mgt1 mutant growth inhibition, hits give high values
How it was run: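 Compounds were applied to mgt1 mutant yeast, and growth was then compared against vehicle-treated control cultures to give percent inhibition.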

[3] = NCI Yeast Anticancer Drug Screen. Data for the rad50 strain (AID 155);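 note: 0% = growth of vehicle-only cultures of the same strain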; conditions: S. cerevisiae rad50 strain growth inhibition, hits give high values
How it was run: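 Compounds were tested on a yeast strain with an engineered DNA damage repair alteration; the reported value is growth inhibition normalised to vehicle treatment.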

[4] = NCI Yeast Anticancer Drug Screen. Data for the mec2-1 strain (AID 157); conditions: S. cerevisiae mec2-1 strain, hits give high values
How it was run: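 Compounds were applied to mec2-1 yeast cells. Their growth was then compared with that of vehicle-treated cultures to give growth inhibition.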

[5] = NCI Yeast Anticancer Drug Screen. Data for the rad14 strain (AID 159);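 note: 0% = growth of vehicle-treated control cultures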; conditions: S. cerevisiae rad14 strain growth inhibition, hits give high values
How it was run: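 Compound-treated yeast with a defined DNA-repair lesion; growth inhibition normalised to vehicle-treated cultures.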

[6] = NCI Yeast Anticancer Drug Screen. Data for the sgs1 mgt1 strain (AID 161);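 note: 0% = growth of cultures given vehicle only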; conditions: S. cerevisiae sgs1 mgt1 strain, hits give high values
How it was run: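 Compounds are added to genetically altered yeast, and growth is compared with cultures given vehicle alone to give percent inhibition.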

[7] = NCI Yeast Anticancer Drug Screen. Data for the CLN2oe strain (AID 163);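 note: 0% = growth of vehicle-only control cultures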; conditions: S. cerevisiae CLN2oe strain, hits give high values
How it was run: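 Cells of an engineered yeast line with disturbed cell-cycle regulation are treated with compound. Inhibition of growth is then calculated relative to the vehicle-treated reference.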

[8] = NCI Yeast Anticancer Drug Screen. Data for the cln2 rad14 strain (AID 165);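 note: 0% = growth equal to vehicle treated cultures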; conditions: S. cerevisiae cln2 rad14 strain, hits give high values
How it was run: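 Strain: cln2 rad14 yeast, altered in cell cycle control and DNA damage repair. Read-out: growth inhibition vs vehicle.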

[9] = NCI Yeast Anticancer Drug Screen. Data for the bub3 strain (AID 167); conditions: S. cerevisiae bub3 mutant strain, hits give high values
How it was run: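 Growth of a checkpoint-deficient yeast mutant is measured after compound exposure. Values represent inhibition relative to vehicle.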

[10] = NCI Yeast Anticancer Drug Screen. Data for the wt2 strain (AID 169);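 note: 0% = growth of vehicle-treated yeast cultures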; conditions: S. cerevisiae wt2 strain growth inhibition, hits give high values
How it was run: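 Growth of compound-treated yeast is measured and expressed as inhibition relative to vehicle-only controls.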

[11] = NCI Yeast Anticancer Drug Screen. Data for the mlh1 strain (AID 171);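 note: 0% = growth of vehicle-treated control cultures of the same strain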; conditions: S. cerevisiae mlh1 strain growth inhibition, hits give high values
How it was run: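 Test agents were incubated with yeast bearing a defined DNA damage repair or cell cycle control alteration; values are growth inhibition normalised to vehicle-treated cultures.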

[12] = NCI Yeast Anticancer Drug Screen. Data for the sgs1 strain (AID 173);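 note: 0% = growth of vehicle-only control cultures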; conditions: S. cerevisiae sgs1 mutant, hits give high values
How it was run: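 Strain with an altered DNA repair or cell cycle pathway exposed to compound. Growth then measured. Value = inhibition versus vehicle control.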

[13] = NCI Yeast Anticancer Drug Screen. Data for the mlh1 rad18 strain (AID 175); conditions: S. cerevisiae mlh1 rad18 strain growth inhibition, hits give high values
How it was run: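 A repair-deficient yeast strain is exposed to test compound, and growth is scored relative to vehicle-treated controls.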

[14] = NCI Yeast Anticancer Drug Screen. Data for the rad18 strain (AID 177); conditions: S. cerevisiae rad18 mutant growth inhibition, hits give high values
How it was run: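 DNA-repair-defective yeast; compound treatment; growth inhibition scored against vehicle.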

[15] = NCI Yeast Anticancer Drug Screen. Data for the rad50EPP+ strain (AID 151);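 note: 0% = growth of vehicle-treated control cultures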; conditions: S. cerevisiae rad50 mutant strain, hits give high values
How it was run: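 Measured: growth inhibition of rad50EPP+ yeast. Reference: vehicle-treated controls. Screen uses strains with defined genetic alterations in DNA damage repair or cell cycle control.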

[16] = at 5.0 µM (retest, dose inferred, filed as 0.5)
[17] = at 50.0 µM (retest, dose inferred, filed as 5.0)

Measured: growth inhibition

CCN(CC)c1ccc(N=Nc2cc(S(=O)(=O)O)ccc2O)c(O)c1
inactive: [1]; at 1.2 µM 8% | [1]; at 3.7 µM 15% | [1]; at 11.0 µM 20% | [1]; at 33.0 µM 29% | [1]; at 100.0 µM 51% | [2]; at 1.2 µM 3% | [2]; at 3.7 µM -9% | [2]; at 11.0 µM 4% | [2]; at 33.0 µM 9% | [2]; at 100.0 µM 27% | [3]; at 1.2 µM -11% | [3]; at 3.7 µM -19% | [3]; [16] 56% | [3]; at 11.0 µM -33% | [3]; at 33.0 µM -28% | [3]; at 50.0 µM 29.2% | [3]; at 100.0 µM -13% | [4]; at 1.2 µM -28% | [4]; at 3.7 µM -7% | [4]; [16] 55% | [4]; at 11.0 µM -19% | [4]; at 33.0 µM -9% | [4]; at 50.0 µM -14.1% | [4]; at 100.0 µM 22% | [5]; at 1.2 µM -15% | [5]; at 3.7 µM -9% | [5]; at 11.0 µM 3% | [5]; at 33.0 µM 1% | [5]; at 100.0 µM 5% | [6]; [16] -13% | [6]; [17] -3% | [6]; at 50.0 µM 66.1% | [7]; at 1.2 µM 8% | [7]; at 3.7 µM 18% | [7]; at 11.0 µM 4% | [7]; at 33.0 µM 9% | [7]; at 100.0 µM 10% | [8]; [16] 32% | [8]; [17] 39% | [8]; at 50.0 µM 21.5% | [9]; at 1.2 µM 24% | [9]; at 3.7 µM 17% | [9]; [16] 24% | [9]; at 11.0 µM 7% | [9]; at 33.0 µM 11% | [9]; [17] 45% | [9]; at 50.0 µM 50.9% | [9]; at 100.0 µM 35% | [10]; at 1.2 µM -13% | [10]; at 3.7 µM -6% | [10]; at 11.0 µM -42% | [10]; at 33.0 µM -64% | [10]; at 100.0 µM -38% | [11]; at 1.2 µM -12% | [11]; at 3.7 µM -37% | [11]; at 11.0 µM -22% | [11]; at 33.0 µM -3% | [11]; at 100.0 µM -12% | [12]; at 1.2 µM -13% | [12]; at 3.7 µM -10% | [12]; at 11.0 µM -12% | [12]; at 33.0 µM -1% | [12]; at 100.0 µM -15% | [13]; [16] 42% | [13]; at 50.0 µM 19.9% | [14]; at 1.2 µM 2% | [14]; at 3.7 µM 3% | [14]; at 11.0 µM 2% | [14]; at 33.0 µM -2% | [14]; at 100.0 µM 7%
active: [3]; [17] 73% | [4]; [17] 81% | [13]; [17] 75%

CCCCCC/C(C)=N/Nc1ccc([N+](=O)[O-])cc1[N+](=O)[O-]
inactive: [15]; at 1.2 µM -7% | [15]; at 3.7 µM -21% | [15]; at 11.0 µM 14% | [15]; at 33.0 µM 22% | [15]; at 100.0 µM 23% | [2]; at 1.2 µM -3% | [2]; at 3.7 µM -9% | [2]; at 11.0 µM -5% | [2]; at 33.0 µM -11% | [2]; at 100.0 µM -12% | [3]; at 1.2 µM -18% | [3]; at 3.7 µM -18% | [3]; [16] -3% | [3]; at 11.0 µM -18% | [3]; at 33.0 µM -32% | [3]; [17] 21% | [3]; at 50.0 µM -0.35% | [3]; at 100.0 µM 14% | [4]; at 1.2 µM -3% | [4]; at 3.7 µM -4% | [4]; [16] 1% | [4]; at 11.0 µM -3% | [4]; at 33.0 µM -9% | [4]; [17] 43% | [4]; at 50.0 µM -9.7% | [4]; at 100.0 µM -8% | [5]; at 1.2 µM -1% | [5]; at 3.7 µM -2% | [5]; at 11.0 µM 17% | [5]; at 33.0 µM 23% | [5]; at 100.0 µM 2% | [6]; [16] 3% | [6]; [17] 15% | [6]; at 50.0 µM -5.7% | [8]; [16] -4% | [8]; at 50.0 µM 30.9% | [9]; at 1.2 µM -8% | [9]; at 3.7 µM -4% | [9]; [16] 7% | [9]; at 11.0 µM -8% | [9]; at 33.0 µM -13% | [9]; at 50.0 µM 20.1% | [9]; at 100.0 µM -12% | [10]; at 1.2 µM -13% | [10]; at 3.7 µM -4% | [10]; at 11.0 µM 5% | [10]; at 33.0 µM 8% | [10]; at 100.0 µM 29% | [11]; at 1.2 µM -13% | [11]; at 3.7 µM -8% | [11]; at 11.0 µM -8% | [11]; at 33.0 µM -11% | [11]; at 100.0 µM -18% | [12]; at 1.2 µM -14% | [12]; at 3.7 µM -8% | [12]; at 11.0 µM 8% | [12]; at 33.0 µM 3% | [12]; at 100.0 µM 29% | [13]; [16] -6% | [13]; [17] 58% | [13]; at 50.0 µM -0.8% | [14]; at 1.2 µM -8% | [14]; at 3.7 µM -9% | [14]; at 11.0 µM -8% | [14]; at 33.0 µM -1% | [14]; at 100.0 µM -36%
active: [8]; [17] 77% | [9]; [17] 91%
